According to PubChem BioAssay (NCI):
Compounds without any hit were thinned out: in the full panel of roughly 83,000, 20% have a hit.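 Plates (96-well) were seeded with cells, treated with compound at one concentration, and incubated for 48 hours before percent growth was determined.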 The source made the active and inactive calls. The calls were made as follows: active = growth percent below 10; inactive = the rest.

How the values were obtained:
Test in all cases: NCI-60 one-dose screen, 48 h (100 = growth as untreated, 0 = no growth, -100 = all killed)
Details in all cases: 10 µM unless noted
T-47D breast = tested on: T-47D breast
BT-549 breast = tested on: BT-549 breast
MDA-MB-435 melanoma = tested on: MDA-MB-435 melanoma
MCF7 breast = tested on: MCF7 breast
HCT-116 colon = tested on: HCT-116 colon
HCC-2998 colon = tested on: HCC-2998 colon
KM12 colon = tested on: KM12 colon
SW-620 colon = tested on: SW-620 colon

Measured: growth

O=C(CSc1nc2ccccc2[nH]1)Nc1cccc(Cl)c1
inactive: T-47D breast 83.4% | BT-549 breast 103% | MDA-MB-435 melanoma 102% | MCF7 breast 102% | HCC-2998 colon 103% | KM12 colon 99.5%
active: HCT-116 colon -54.9%

CCCCCCCCCCCCCCCCCCOc1ccccc1CC(=O)OCC[N+](CC)(CC)CC
inactive: T-47D breast 23.5% | BT-549 breast 76.3% | MDA-MB-435 melanoma 11% | MCF7 breast 12.9% | HCT-116 colon 19.8% | HCC-2998 colon 22.5% | KM12 colon 51.3%

CC(=O)CC(c1ccccc1)c1c(C)[nH]c2ccccc12 (stereo not drawn)
inactive: T-47D breast 99.5% | BT-549 breast 112% | MDA-MB-435 melanoma 100% | MCF7 breast 96.2% | HCT-116 colon 89.6% | HCC-2998 colon 110% | KM12 colon 100%

CCc1cccc2c1S/C(=C/c1ccc(Cl)cc1)C2=O
inactive: T-47D breast 68.2% | BT-549 breast 112% | SW-620 colon 94.5% | MCF7 breast 52.1% | HCT-116 colon 91.8% | HCC-2998 colon 110% | KM12 colon 98.2%

c1ccc2cc(C[n+]3ccn(CCCCCCCCCCCCn4cc[n+](Cc5ccc6ccccc6c5)c4)c3)ccc2c1
active: T-47D breast -53.1% | BT-549 breast -82.8% | MDA-MB-435 melanoma -97.1% | MCF7 breast -70.5% | HCT-116 colon -61.8% | HCC-2998 colon -83.4% | KM12 colon -86.9%

Cc1cccc2c3c(sc12)C(c1ccc(Cl)cc1)C(C#N)=C(/N=C/c1ccc(Cl)cc1)O3 (stereo not drawn)
inactive: T-47D breast 51% | BT-549 breast 22.7% | SW-620 colon 26.1% | HCT-116 colon 13.4% | HCC-2998 colon 16.2%
active: MCF7 breast 9.92% | KM12 colon 9.86%

c1ccc2c(-c3nc(-c4c[nH]c5ccncc45)cs3)c[nH]c2c1
active: MDA-MB-435 melanoma -79.8% | HCT-116 colon -15.3% | HCC-2998 colon -34.4%
inactive: T-47D breast 58.8% | BT-549 breast 77.3% | MCF7 breast 20.5% | KM12 colon 34%

Cc1nn(-c2ccccc2)c2c1N=c1s/c(=C\c3ccc(C(F)(F)F)cc3)c(=O)n1CN2
inactive: T-47D breast 54% | BT-549 breast 72.2% | MDA-MB-435 melanoma 61.4% | MCF7 breast 56.9% | HCT-116 colon 27.8% | HCC-2998 colon 74.2% | KM12 colon 97.2%

CNC(=O)c1cc(-n2ccc3cc(NC(=O)c4ccc(N5CCOCC5)c(C(F)(F)F)c4)ccc32)ccn1
inactive: T-47D breast 25.8% | BT-549 breast 43.8% | MDA-MB-435 melanoma 76.4% | MCF7 breast 60.6% | HCT-116 colon 38.7% | HCC-2998 colon 63.8% | KM12 colon 17.7%

CCOC(=O)c1cn2ncnc(Oc3ccc(NC(=O)NCCN(C)C)c(Cl)c3)c2c1C
inactive: T-47D breast 45.8% | BT-549 breast 77.8% | MDA-MB-435 melanoma 46.1% | MCF7 breast 61.6% | HCT-116 colon 36.4% | HCC-2998 colon 80.2% | KM12 colon 93.3%

COc1ccc(-c2nc3sc(-c4ccc(Cl)cc4)cn3n2)cc1
inactive: T-47D breast 54.9% | BT-549 breast 97.6% | MDA-MB-435 melanoma 75% | MCF7 breast 48.9% | HCC-2998 colon 78.6% | KM12 colon 54.7%
active: HCT-116 colon -16.3%

Cc1nc(/N=C(\N)NC(=O)Nc2cccc(Cl)c2)sc1C
active: MDA-MB-435 melanoma -13.5%
inactive: T-47D breast 73.5% | BT-549 breast 71.7% | MCF7 breast 35.9% | HCT-116 colon 66.4% | HCC-2998 colon 78.2% | KM12 colon 41.6%

CC(=O)CC[C@H]1C(=O)N[C@@H](C(C)C)C(=O)N[C@@H](Cc2cc(O)cc(F)c2)C(=O)N2CCC[C@H](N2)C(=O)O[C@H](/C(C)=C/C=C/C(=O)OC(C)(C)C)C/C=C/C=C/[C@H](O)[C@H](C)[C@H]1O
inactive: T-47D breast 55% | BT-549 breast 39.6% | MDA-MB-435 melanoma 43% | MCF7 breast 48.2% | HCT-116 colon 26.6% | HCC-2998 colon 51.8% | KM12 colon 34.1%

O=C(N/N=C/[C@H](O)[C@@H](O)[C@@H](O)[C@H](O)CO)c1ccc(NC(=O)c2cccnc2)cc1
inactive: T-47D breast 100% | BT-549 breast 106% | MDA-MB-435 melanoma 106% | MCF7 breast 94.8% | HCT-116 colon 108% | HCC-2998 colon 117% | KM12 colon 106%

CC1=C(SCCC(=O)OC(C[Se]C2=C(C)C(=O)c3ccccc3C2=O)C(=O)NC(C)(C)C)C(=O)c2ccccc2C1=O (stereo not drawn)
active: T-47D breast -52.9% | BT-549 breast -96.2% | MDA-MB-435 melanoma -86.8% | MCF7 breast -63.5% | HCT-116 colon -70.9% | HCC-2998 colon -82.8% | KM12 colon -94.6%

COc1ccc(C2C(C#N)=C(N)Oc3c2sc2c(C)cccc32)cc1 (stereo not drawn)
inactive: T-47D breast 46.9% | BT-549 breast 25.1% | SW-620 colon 26% | MCF7 breast 10.8% | HCT-116 colon 13.2% | HCC-2998 colon 11% | KM12 colon 11.7%

N#Cc1ccc(NC(=O)c2sc3nc4c(cc3c2N)C(=O)CCC4)cc1
inactive: T-47D breast 95.9% | BT-549 breast 108% | MDA-MB-435 melanoma 97.4% | MCF7 breast 97.4% | HCT-116 colon 108% | HCC-2998 colon 99.2% | KM12 colon 101%

CN(C)c1ccc2nc3ccc(=[N+](C)C)c([N+](=O)[O-])c-3sc2c1
inactive: T-47D breast 10.3% | BT-549 breast 40.5% | MDA-MB-435 melanoma 41.9% | HCT-116 colon 20.7% | HCC-2998 colon 42.7% | KM12 colon 34.6%
active: MCF7 breast 7.94%

CNC(C)[C@H]1CCC2C3CCC4C[C@@H](N(C)C(=O)c5ccccc5)CC[C@]4(C)C3CC[C@@]21C (stereo partly drawn)
active: T-47D breast 0.208% | MDA-MB-435 melanoma -25.6% | MCF7 breast 5.05% | HCT-116 colon -1.52%
inactive: BT-549 breast 31% | HCC-2998 colon 18.4% | KM12 colon 15.4%

Cc1nc(NC(=O)COc2ccc(/C=C3\Cc4ccc(Cl)cc4C3=O)cc2)sc1C
inactive: T-47D breast 109% | BT-549 breast 328% | MDA-MB-435 melanoma 96.8% | MCF7 breast 88.6% | HCT-116 colon 109% | HCC-2998 colon 90.9% | KM12 colon 119%

COc1cccc(-c2nc(-c3ccc(NC(=O)C(C)C)cc3)[nH]c2-c2ccnc(Br)c2)c1
inactive: BT-549 breast 56.9% | SW-620 colon 42.2% | MCF7 breast 12.3% | HCT-116 colon 34% | HCC-2998 colon 45.7% | KM12 colon 36.4%
active: T-47D breast 0.829%

Cc1nn(-c2ccccc2)c(-n2ccnc2)c1/C=N/Nc1nc(-c2ccc(Cl)c(Cl)c2)cs1
active: HCT-116 colon 0.896%
inactive: T-47D breast 28.7% | BT-549 breast 71.5% | MDA-MB-435 melanoma 66.2% | MCF7 breast 17.1% | HCC-2998 colon 63.5% | KM12 colon 66.7%

Cc1ccc2nc(NC(=O)CSc3nc(Cl)c(C#N)c(-c4ccccc4)n3)sc2c1
inactive: T-47D breast 89.1% | BT-549 breast 103% | MDA-MB-435 melanoma 98.8% | MCF7 breast 91.7% | HCT-116 colon 102% | HCC-2998 colon 108% | KM12 colon 110%

CCCCCCn1c(-c2ccc(C(=O)O/N=C(\N)c3ccc4c(c3)OCO4)cc2)nc(-c2ccccc2)c1-c1ccccc1
inactive: BT-549 breast 43.5% | SW-620 colon 37.8% | HCC-2998 colon 44% | KM12 colon 31.8%
active: T-47D breast -11.9% | MCF7 breast 7.05% | HCT-116 colon 2.68%

Cc1nn(-c2ccccc2)c(-n2ccnc2)c1/C=N/Nc1nc(-c2ccc(F)cc2)cs1
inactive: T-47D breast 31.1% | BT-549 breast 75.3% | MDA-MB-435 melanoma 85.2% | MCF7 breast 72.3% | HCT-116 colon 67.8% | HCC-2998 colon 104% | KM12 colon 90.4%

Nc1nc(-c2cccc3ccccc23)cc2ccccc12
inactive: T-47D breast 43.7% | BT-549 breast 39.2% | HCT-116 colon 10.8%
active: MDA-MB-435 melanoma -64.8% | MCF7 breast 7.69% | HCC-2998 colon -5.78% | KM12 colon 5.93%

Cc1nc2ccccc2c(/C=C/c2ccc(Cl)cc2)c1C(=O)/C=C/c1cccs1
inactive: T-47D breast 50.1% | BT-549 breast 90.9% | MDA-MB-435 melanoma 89.3% | MCF7 breast 41.9% | HCT-116 colon 33.9% | HCC-2998 colon 73.5% | KM12 colon 81.5%

Cc1ccc(S(=O)(=O)N/N=C/C2(c3ccccc3)CC2)cc1
inactive: T-47D breast 101% | BT-549 breast 102% | MDA-MB-435 melanoma 104% | MCF7 breast 88.6% | HCT-116 colon 98.7% | HCC-2998 colon 111% | KM12 colon 107%

COc1ccc(-c2csc(NC(=O)N3CCN(c4cc5c(cc4F)c(=O)c(C(=O)O)cn5C4CC4)CC3)n2)cc1
active: T-47D breast 5.11% | BT-549 breast -13.5% | MDA-MB-435 melanoma 3.67% | MCF7 breast 3.38% | HCT-116 colon 5.37% | KM12 colon 3.67%
inactive: HCC-2998 colon 31%
